Reference: PMC5540273 (PLoS ONE, 2017)

Assays:
Conditions in all cases: concentration: 1 μM, replicates: in singlicate; n = 1
IKK-alpha = tested on: T1, IKK-alpha
T1 construct: gene CHUK

IKK-beta = tested on: T2, IKK-beta
T2 construct: gene IKBKB

IKK-epsilon = tested on: T3, IKK-epsilon
T3 construct: gene IKBKE

INSRR = tested on: INSRR
INSR = tested on: INSR
IRAK1 = tested on: IRAK1
IRAK3 = tested on: IRAK3
IRAK4 = tested on: IRAK4
ITK = tested on: ITK
[1] = tested on: JAK1(JH1domain-catalytic)
[2] = tested on: JAK1(JH2domain-pseudokinase)
[3] = tested on: JAK2(JH1domain-catalytic)
[4] = tested on: JAK3(JH1domain-catalytic)
JNK1 = tested on: T4, JNK1
T4 construct: gene MAPK8

JNK2 = tested on: T5, JNK2
T5 construct: gene MAPK9

JNK3 = tested on: T6, JNK3
T6 construct: gene MAPK10

KIT-autoinhibited = tested on: KIT-autoinhibited
KIT = tested on: KIT
LATS1 = tested on: LATS1
LATS2 = tested on: LATS2
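Note: KINOMEscan kinase panel screen.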

SMILES | %Inh (IKK-alpha) | %Inh (IKK-beta) | %Inh (IKK-epsilon) | %Inh (INSRR) | %Inh (INSR) | %Inh (IRAK1) | %Inh (IRAK3) | %Inh (IRAK4) | %Inh (ITK) | %Inh [1] | %Inh [2] | %Inh [3] | %Inh [4] | %Inh (JNK1) | %Inh (JNK2) | %Inh (JNK3) | %Inh (KIT-autoinhibited) | %Inh (KIT) | %Inh (LATS1) | %Inh (LATS2)
O=C(O)C(F)(F)F.O=c1[nH]ccc2nc(N[C@@H]3CCNC3)nc(Nc3cc(Cl)cc(Cl)c3)c12 [GSK2188764] | 72% | 44% | 29% | 5% | 36% | 90.1% | 1% | 17% | 17% | 93.5% | 98% | 92.2% | 100% | 36% | 7% | 25% | 2% | 73% | 42% | 59%
CN(c1ccc(NC(=O)Nc2cccc(Cl)c2)cc1)c1ccnc(N)n1.Cl [GW830707] | 0% | 0% | 8% | 3% | 0% | 0% | 31% | 0% | 0% | 0% | 0% | 27% | 0% | 0% | 0% | 0% | 45% | 100% | 18% | 0%
COc1cccc(CC(=O)N2CCc3cc(-c4cn(C)c5ncnc(N)c45)ccc32)c1 [GSK2608899] | 0% | 60% | 75% | 13% | 9% | 0% | 14% | 0% | 12% | 8% | 0% | 0% | 0% | 4% | 16% | 3% | 11% | 100% | 0% | 10%
COc1cccc(-c2nc(-c3ccccc3)[nH]c2-c2ccncc2)c1 [SB-610250] | 33% | 35% | 0% | 0% | 5% | 48% | 0% | 46% | 15% | 23% | 12% | 17% | 0% | 30% | 83% | 90% | 0% | 0% | 45% | 0%
COc1cc(Nc2nccc(N3CCC(NC(=O)Nc4ccc5c(c4)OCO5)C3)n2)cc(OC)c1OC (centres unmarked) [GSK1379766] | 27% | 11% | 29% | 0% | 25% | 80% | 85% | 44% | 10% | 12% | 47% | 89% | 0% | 34% | 0% | 35% | 5% | 66% | 0% | 12%
COc1ccc(NC(=O)c2ccoc2)cc1-c1ccc(C(=O)NCC2CC2)cc1 [GW810437] | 0% | 0% | 0% | 0% | 10% | 6% | 0% | 0% | 4% | 0% | 0% | 47% | 0% | 23% | 23% | 11% | 17% | 0% | 12% | 0%
COC(=O)Nc1nc2cc(Oc3ccc(NC(=O)Nc4cccc(SC)c4)cc3)ccc2[nH]1.Cl [GW697999] | 35% | 0% | 10% | 0% | 0% | 36% | 24% | 12% | 26% | 2% | 0% | 0% | 0% | 16% | 16% | 0% | 50% | 99.9% | 43% | 0%
CCNC(=O)/C=C/c1n[nH]c2cc(Sc3ccccc3C(=O)NC)ccc12 | 26% | 20% | 8% | 34% | 0% | 33% | 9% | 0% | 0% | 0% | 0% | 0% | 18% | 15% | 4% | 0% | 95% | 100% | 17% | 22%
Cn1cc(-c2ccc3c(c2)CCN3C(=O)Cc2cc(F)cc(F)c2F)c2c(N)ncnc21 [GSK2634140] | 0% | 12% | 75% | 0% | 0% | 7% | 6% | 0% | 20% | 1% | 0% | 11% | 0% | 15% | 24% | 4% | 0% | 99.1% | 80% | 7%
Cc1cc(-c2ccnc(Nc3cccc(C#N)c3)n2)cc(C)c1O [GSK1440913] | 61% | 67% | 28% | 23% | 0% | 52% | 82% | 11% | 9% | 0% | 78% | 92.6% | 74% | 98.9% | 77% | 99% | 0% | 49% | 0% | 0%
